These results are taken from PubChem BioAssay (Tox21).

Values without a mark were called inactive. Records with an inconclusive call do not appear. Active and inactive are the calls of the source. Unless noted, calls follow the shape of the full dose curve.

The nature of test [1]: qHTS assay to identify small molecule agonists of the sonic hedgehog signaling (Shh) pathway (AID 1259368).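 Also: NIH/3T3-derived 3T3Gli1-Luc cells carrying a stable Gli1-driven firefly luciferase reporter; series mostly up to about 92 µM; nearly all actives have a fitted effect of over 15% in size.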 An outline of the steps:
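Read-out: firefly luciferase luminescence from a Gli1 response element reporter stably integrated in NIH/3T3-derived 3T3Gli1-Luc cells, measured 30 min at room temperature after reagent addition. Compound exposure lasted 24 hr at 37 C, 5% CO2.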
(Quantitative high-throughput screening tests each substance at several concentrations.)

Test [2] can be described thus: qHTS assay to identify small molecule antagonists of the sonic hedgehog signaling (Shh) pathway (AID 1259369). Also: nearly all actives have a fitted effect of over 45% in size. Also: potency is read from the fitted curve at half-maximal effect. An outline of the steps:
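Luminescence readout: firefly Luc under Gli1 response element in 3T3Gli1-Luc cells (NIH/3T3 clone). Antagonist mode, stimulation by conditioned medium; compound exposure 24hr at 37 C, 5% CO2.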

Test [3] is described as follows: qHTS assay to identify small molecule agonists of the estrogen receptor beta (ER-beta) signaling pathway - cell viability counter screen (AID 1259380; active = well fitted curve in the direction sought with a large enough effect in the repeat runs; an effect the other way counts as inactive or inconclusive; also: nearly all actives have a fitted effect of over 30% in size; also: potency is read from the fitted curve at half-maximal effect). An outline of the steps: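 Luminescence read-out (CellTiter-Glo, 30 min, room temp) taken in the same wells as the beta-lactamase reporter assay; ER-beta-UAS-bla HEK293T cells exposed to DMSO-dissolved compounds for 16 hr at 37C in 2% charcoal-stripped FBS medium.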

Test [4] is described as follows: qHTS assay to identify small molecule antagonists of the estrogen receptor beta (ER-beta) signaling pathway - cell viability counter screen (AID 1259382; active = well fitted curve in the direction sought with a large enough effect in the repeat runs; an effect the other way counts as inactive or inconclusive; also: nearly all actives have a fitted effect of over 55% in size; also: potency is read from the fitted curve at half-maximal effect). An outline of the steps:
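Luminescent ATP read-out (CellTiter-Glo, 30 min, RT) taken in the same wells as the bla reporter assay. HEK293T ER-beta-UAS-bla cells in 2% charcoal-stripped FBS were exposed to compounds with 1nM E2 for 16 hr at 37C.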

Test [5] in a line: qHTS assay to identify small molecule agonists or antagonists of the thyroid stimulating hormone receptor (TSHR) signaling pathway - wild type cell line counter screen (AID 1259384). An outline of the steps: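 Wild-type Hek293 cells, 800/well, 18 h at 37C, then compound with Ro20-1724 for 30 min RT. cAMP by HTRF (cAMP-d2/anti-cAMP cryptate), 1 h RT, fluorescence read. 15 concentrations, triplicates.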

Test [6] has as its target Estrogen receptor beta (Homo sapiens) (UniProt Q92731). Briefly: qHTS assay to identify small molecule agonists of the estrogen receptor beta (ER-beta) signaling pathway (AID 1259377; active = well fitted activation curve with a large enough effect in the signal ratio in the repeat runs, not every such curve was filed as active; the % refers to the signal ratio). An outline of the steps:
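In HEK293T cells bearing a UAS-beta-lactamase reporter under ER-beta control, DMSO-delivered compounds were incubated for 16 hr at 37C. Activity was detected as fluorescence 2 hours after LiveBLAzer B/G FRET substrate addition.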

The target is the same in test [7]. Kind of test: qHTS assay to identify small molecule antagonists of the estrogen receptor beta (ER-beta) signaling pathway (AID 1259378; active = well fitted inhibition curve with a large enough effect in the signal ratio in the repeat runs, not every such curve was filed as active; the % refers to the signal ratio; also: potency is read from the fitted curve at half-maximal effect). An outline of the steps:
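ER-beta-UAS-bla HEK293T cells in 2% charcoal-stripped FBS medium treated with compound plus 1nM final 17-beta-estradiol for 16 hr at 37C. Beta-lactamase reporter read by FRET substrate fluorescence after 2 hours at room temperature.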

A short description of test [8]: qHTS assay to identify small molecule agonists of the androgen receptor (AR) signaling pathway in the presence of an antagonist - cell viability counter screen (AID 1259379; active = well fitted curve in the direction sought with a large enough effect in the repeat runs; an effect the other way counts as inactive or inconclusive; also: nearly all actives have a fitted effect of over 25% in size; also: potency is read from the fitted curve at half-maximal effect). An outline of the steps:
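Viability counter screen: CellTiter-Fluor fluorescence, measured in the same wells as the luciferase read-out. MDA-kb2 cells, 3,000/well, with nilutamide at 3.0uM final and compounds at 15 concentrations, 16 hr at 37C, 0% CO2.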

Test [9] has as its target Androgen receptor (Homo sapiens) (UniProt P10275). Briefly: qHTS assay to identify small molecule agonists of the androgen receptor (AR) signaling pathway in the presence of an antagonist (AID 1259381). Also: nearly all actives have a fitted effect of over 15% in size. An outline of the steps: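 Luciferase read-out (ONE-Glo, 30min room temperature) in MDA-kb2 MMTV-reporter cells; agonist mode run in presence of AR antagonist nilutamide, 3.0uM final. Compounds tested as 15-point series, 16hr exposure at 37C, 0% CO2.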

The target in test [10] is Estrogen receptor (Homo sapiens) (UniProt P03372). Kind of test: qHTS assay to identify small molecule agonists of the estrogen receptor alpha (ER-alpha) signaling pathway in the presence of an antagonist (AID 1259383). Also: top concentration of the series differs between compounds; nearly all actives have a fitted effect of over 15% in size. An outline of the steps:
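Luciferase luminescence (ONE-Glo, 30min at room temperature) measured in VM7Luc4E2 cells after 22hr compound exposure at 15 concentrations, with 10.0nM ICI-182,780 final present; cells express endogenous ER-alpha and carry four EREs upstream of luciferase.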

Sequence of Estrogen receptor beta (Homo sapiens) (Q92731 whole entry, looked up): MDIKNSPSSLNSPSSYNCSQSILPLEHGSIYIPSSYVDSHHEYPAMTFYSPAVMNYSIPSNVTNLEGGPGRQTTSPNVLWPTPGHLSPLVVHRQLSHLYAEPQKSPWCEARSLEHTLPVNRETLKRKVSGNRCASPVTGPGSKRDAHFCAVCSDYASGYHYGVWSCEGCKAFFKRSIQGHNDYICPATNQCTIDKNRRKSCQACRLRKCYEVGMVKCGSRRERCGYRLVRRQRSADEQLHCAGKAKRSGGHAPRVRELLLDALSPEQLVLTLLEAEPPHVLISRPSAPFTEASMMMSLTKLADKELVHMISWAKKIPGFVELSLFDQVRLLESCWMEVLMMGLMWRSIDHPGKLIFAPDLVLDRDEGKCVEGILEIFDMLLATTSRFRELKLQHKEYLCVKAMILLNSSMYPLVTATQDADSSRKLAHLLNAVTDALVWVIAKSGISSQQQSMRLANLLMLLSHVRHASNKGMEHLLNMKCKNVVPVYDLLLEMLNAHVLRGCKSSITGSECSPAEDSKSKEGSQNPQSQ
Sequence of Estrogen receptor (Homo sapiens) (P03372 whole entry, looked up): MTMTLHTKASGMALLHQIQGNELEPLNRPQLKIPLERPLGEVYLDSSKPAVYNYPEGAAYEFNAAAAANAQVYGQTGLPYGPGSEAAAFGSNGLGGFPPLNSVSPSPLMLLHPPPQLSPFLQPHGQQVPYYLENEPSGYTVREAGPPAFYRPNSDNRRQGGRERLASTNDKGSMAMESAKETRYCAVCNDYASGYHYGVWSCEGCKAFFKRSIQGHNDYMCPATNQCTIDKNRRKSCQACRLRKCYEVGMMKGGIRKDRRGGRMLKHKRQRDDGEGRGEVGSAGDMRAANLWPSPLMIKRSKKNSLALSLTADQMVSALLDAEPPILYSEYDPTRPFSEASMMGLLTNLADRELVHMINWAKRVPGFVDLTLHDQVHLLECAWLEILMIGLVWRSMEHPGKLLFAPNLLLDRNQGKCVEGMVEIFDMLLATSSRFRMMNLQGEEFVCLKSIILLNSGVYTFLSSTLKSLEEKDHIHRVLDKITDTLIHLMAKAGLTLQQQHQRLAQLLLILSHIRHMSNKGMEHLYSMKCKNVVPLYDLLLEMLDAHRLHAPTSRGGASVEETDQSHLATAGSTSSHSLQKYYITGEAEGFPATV
Sequence of Androgen receptor (Homo sapiens) (P10275 whole entry, looked up): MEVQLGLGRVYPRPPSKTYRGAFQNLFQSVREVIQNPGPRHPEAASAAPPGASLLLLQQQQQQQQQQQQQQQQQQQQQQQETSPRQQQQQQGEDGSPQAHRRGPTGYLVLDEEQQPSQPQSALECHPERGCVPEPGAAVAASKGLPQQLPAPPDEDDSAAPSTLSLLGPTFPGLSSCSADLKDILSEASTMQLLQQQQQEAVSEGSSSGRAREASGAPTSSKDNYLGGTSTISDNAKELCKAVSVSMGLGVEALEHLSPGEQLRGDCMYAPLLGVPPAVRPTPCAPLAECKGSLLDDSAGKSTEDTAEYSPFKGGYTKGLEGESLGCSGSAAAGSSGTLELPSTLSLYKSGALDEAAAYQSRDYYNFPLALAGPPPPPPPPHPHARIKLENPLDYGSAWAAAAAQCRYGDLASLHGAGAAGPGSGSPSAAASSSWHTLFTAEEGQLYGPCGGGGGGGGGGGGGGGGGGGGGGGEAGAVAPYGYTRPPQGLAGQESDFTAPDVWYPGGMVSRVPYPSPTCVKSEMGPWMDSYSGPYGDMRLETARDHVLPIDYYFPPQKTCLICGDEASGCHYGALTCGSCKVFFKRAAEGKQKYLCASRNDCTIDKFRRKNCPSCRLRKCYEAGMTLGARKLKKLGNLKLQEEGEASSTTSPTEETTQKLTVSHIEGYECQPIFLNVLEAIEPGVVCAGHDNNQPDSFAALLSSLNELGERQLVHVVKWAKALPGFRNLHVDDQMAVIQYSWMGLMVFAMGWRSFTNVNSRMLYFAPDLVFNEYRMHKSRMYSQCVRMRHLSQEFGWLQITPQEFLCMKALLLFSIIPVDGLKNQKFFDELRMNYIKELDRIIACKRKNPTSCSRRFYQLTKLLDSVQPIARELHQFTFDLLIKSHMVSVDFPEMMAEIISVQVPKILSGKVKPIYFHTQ

For the compound `CC(=O)NC1(c2cccc(F)c2)CCN(CC[C@@]2(c3ccc(Cl)c(Cl)c3)CN(c3ccccc3)C(=O)CO2)CC1`, the Potency result in test [1] is “inactive”. Further, the Potency is 24.4 µM (active) in test [2], 24.4 µM (active) in test [3] and 21.7 µM (active) in test [4]. In addition, the compound was classed as inactive in test [5].
Consider `O=C1NC(=O)c2cc([N+](=O)[O-])ccc21`, for which the Potency result in test [1], in test [6], in test [7], in test [8], in [3] and in test [9] was “inactive” in each case. In addition, the Potency result in test [4] and in [10] was “inactive” in each case. In addition, the call in test [5] was inactive.
In the case of `Cc1cc(C)cc(N)c1`, the Potency result in test [1], in [6], in [7], in test [8], in test [3] and in [9] was “inactive” each time. Moreover, the Potency entry in [4] and in test [10] was “inactive” throughout. Besides, the result in test [5] was inactive.
On to `OCCOCC#CCOCCO`, for which the Potency entry in test [1], in test [6], in test [7], in test [8], in [3] and in [4] was “inactive” throughout. In test [10], the Potency result was “inactive”. Besides, the compound was called inactive in test [5].
With `CCCC(=O)C(=O)O`, the Potency result in test [1], in [6], in [7], in [8], in test [3] and in [4] was “inactive” in each case. The Potency entry in test [10] was “inactive”. Moreover, in [5], the call was inactive.
For the compound `N#[N+]c1ccc2c(S(=O)(=O)[O-])cccc2c1O`, the Potency entry in [1], in test [2], in test [3], in test [4] and in [10] was “inactive” each time.
`C[C@]1(Cn2ccnn2)[C@H](C(=O)O)N2C(=O)C[C@H]2S1(=O)=O`: the Potency result in test [1], in test [2], in test [8], in [4] and in test [10] was “inactive” in each case. Besides, in test [5], the call was inactive.
As for `CC[C@]1(O)C[C@H]2CN(CCc3c([nH]c4ccccc34)[C@@](C(=O)OC)(c3cc4c(cc3OC)N(C=O)[C@H]3[C@@](O)(C(=O)OC)[C@H](OC(C)=O)[C@]5(CC)C=CCN6CC[C@]43[C@@H]65)C2)C1`, the Potency entry in test [1], in test [9], in test [4] and in test [10] was “inactive” in each case. The Potency in test [2] was 0.0266 µM (active). In addition, the outcome in test [5] was inactive.
Consider `CCOC(=O)/C=C/C(=O)OCC`, for which the Potency entry in test [1], in test [2], in [8], in [4] and in [10] was “inactive” throughout. Besides, the call in test [5] was inactive.
As to `CC(=O)OCC[N+](C)(C)C`, the Potency entry in [1], in test [6], in test [8], in test [3] and in test [4] was “inactive” in each case. Moreover, in test [5], the outcome was inactive.
Turning to `CC(=O)c1ccc([N+](=O)[O-])cc1`, the Potency result in [1], in test [6], in test [7], in [8], in test [3] and in test [4] was “inactive” in each case. Further, the call in test [5] was inactive.
As to `CCCCCCCCCCC(=O)O`, the Potency result in test [1], in test [6], in test [8], in test [4] and in test [10] was “inactive” in each case. The compound was classed as inactive in test [5].
As for `CC1(C)[C@@H](OC(=O)CCC(=O)O)CC[C@]2(C)[C@H]3C(=O)C=C4[C@@H]5C[C@@](C)(C(=O)O)CC[C@]5(C)CC[C@@]4(C)[C@]3(C)CC[C@@H]12`, the Potency entry in test [1], in [6], in [8], in [3] and in test [4] was “inactive” throughout. Further, in [5], the compound was classed as inactive.
For `CCc1ccccc1`, the Potency result in [1], in test [6], in test [7], in test [8], in test [3] and in [4] was “inactive” in each case. Besides, the outcome in test [5] was inactive.
With `CC(CC1c2ccccc2CCc2ccccc21)CN(C)C` (centres undefined), the Potency entry in [1], in test [6], in [8] and in test [10] was “inactive” each time. Also, the Potency in [3] is 33.5 µM (active); in test [4], 21.1 µM (active).
On to `C/C=C/C=C/C=O`, for which the Potency result in [1], in [6], in test [8], in test [3], in [9] and in [4] was “inactive” each time. In addition, the Potency entry in [10] was “inactive”.
Consider `Clc1ccc(Nc2nnc(Cc3ccncc3)c3ccccc23)cc1`, for which the Potency entry in test [1], in test [6], in test [8], in test [4] and in test [10] was “inactive” in each case. In [7], the Potency is 13.3 µM (active). For the same compound, the compound was classed as inactive in test [5].
As to `CCOc1ccc(Cc2nccc3cc(OCC)c(OCC)cc23)cc1OCC`, the Potency result in test [1], in test [6], in test [3], in [9], in [4] and in test [10] was “inactive” in each case. The Potency in test [8] was 29.8 µM (active). Moreover, the call in test [5] was inactive.
In the case of `CCCC(C(=O)OCCN(CC)CC)(c1ccccc1)c1ccccc1`, the Potency result in [1], in [6], in test [7] and in test [10] was “inactive” each time. Moreover, in test [3], the Potency is 29.8 µM (active). In [5], the outcome was inactive.
With `CCCCCCCC/C=C\CCCCCCCCO`, the Potency result in test [1], in test [6], in test [8], in test [3] and in test [4] was “inactive” in each case. Further, the call in [5] was inactive.
For the compound `Nc1cccc2c1CN(C1CCC(=O)NC1=O)C2=O` (centres undefined), the Potency result in [1], in test [6], in test [8], in test [3], in [4] and in test [10] was “inactive” each time. Besides, in [5], the compound was called inactive.
Take `O=C(O)CCCCCCCCCCCBr`: the Potency entry in [1], in test [6], in [7], in [8], in [4] and in test [10] was “inactive” in each case.
In the case of `O=C(CCCN1CC=C(n2c(=O)[nH]c3ccccc32)CC1)c1ccc(F)cc1`, the Potency result in test [1], in [6], in [7] and in [8] was “inactive” each time. The Potency in test [3] was 13.3 µM (active). Also, the compound was classed as inactive in test [5].
As to `CCCCN1CCCC1C(=O)Nc1c(C)cc(C)cc1C` (centres undefined), the Potency entry in [1], in test [6], in test [8], in test [3], in [4] and in test [10] was “inactive” in each case. Also, the result in test [5] was inactive.
For `CC1=C(CC=O)C(C)(C)CCC1`, the Potency result in test [1], in [6], in test [7], in [8], in test [3] and in test [4] was “inactive” throughout. In addition, in [5], the result was inactive.
As to `COc1ccccc1N1CCN(CC(O)COc2cccc3ccccc23)CC1` (centres undefined), the Potency entry in test [1], in test [6] and in test [8] was “inactive” throughout. For the same compound, the Potency is 23.7 µM (active) in [7], 5.96 µM (active) in test [3] and 5.96 µM (active) in test [4]. Besides, the result in [5] was inactive.
Take `Cc1cccc(N(C)C(=S)Oc2ccc3c(c2)CCC3)c1`: the Potency result in test [1], in [6], in test [8], in test [4] and in test [10] was “inactive” throughout.
